Assay [1] can be described thus: compounds binding Alexa647 anti-His antibody – biochemical, small-molecule microarray, 635 nm fluorescence, artefact control for SMM control protein annotation, primary screen (AID 1128).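 Further: score merges feature fluorescence with signal-to-noise for each printed compound spot.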 As to conditions: higher = more signal.
Assay [2] has as its system Human papillomavirus type 1a E7 protein (residues 1-88). The assay is described as follows: HPV1a E7 small-molecule binders, primary screen, biochemical, small-molecule microarray, residues 1-88, 635 nm (AID 1129). As to conditions: small-molecule microarray binding, fluorescence 635 nm; higher = more signal.
Assay [3] concerns the target Focal adhesion kinase 1 (Homo sapiens) (UniProt Q05397). The assay is described as follows: PTK2 protein binding on printed compound slides – biochemical, small-molecule microarray, 635/667 nm fluorescence, BSA, DTT, primary screen (AID 1130).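 Further: composite of spot emission at 667 nm and signal to noise over triplicate slides.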 As to conditions: 635 nm fluorescence, higher = more signal.
Assay [4] deals with Fibrinogen (Alexa647-labelled). The assay is described as follows: Alexa647-fibrinogen binding to printed small molecules – biochemical, small-molecule microarray, 635/667 nm fluorescence, artefact control for SMM control-protein annotation, profiling panel (AID 1131).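 Further: z-score merges 667 nm fluorescence with per-spot signal-to-noise over triplicate slides.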 As to conditions: fibrinogen-A647 binding fluorescence, higher = more signal.
For assay [5], the target named is Follistatin (Homo sapiens) (UniProt P19883). Briefly: FST protein binding to printed compounds – biochemical, small-molecule microarray, 635/667 nm fluorescence, primary screen (AID 1132). As to conditions: 635 nm fluorescence, higher = more signal.
Assay [6] has as its target Fibroblast growth factor 2 (Homo sapiens) (UniProt P09038). The assay is described as follows: basic fibroblast growth factor binding to printed compounds – biochemical, small-molecule microarray, 635/667 nm fluorescence, primary screen (AID 1133). The settings on record: FGF2, fluorescence 635/667, higher = more signal.
The nature of assay [7]: JC-1 mitochondrial potential readout, lung cancer cells – cell-based, A549, JC-1 fluorescence, basal, 24 h, 100 nL, profiling panel (AID 1138).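 Further: A549 lung adenocarcinoma cells under basal conditions with no added stimulus; test concentration not given here.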 As to conditions: higher = more signal.
Assay [8] concerns Lefty1. The assay is described as follows: Lefty1 protein binding to printed compounds – biochemical, small-molecule microarray, 635/667 nm fluorescence, primary screen (AID 1139). As to conditions: fluorescence 635/667, higher = more signal.
Assay [9] deals with wheat germ agglutinin (Triticum aestivum), Alexa647-labelled. Briefly: Alexa647-WGA lectin binding to printed small molecules – biochemical, small-molecule microarray, 635/667 nm fluorescence, artefact control for SMM control-protein annotation, profiling panel (AID 1140).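 Further: score merges 667 nm feature emission with signal to noise over triplicate slides.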 As to conditions: WGA-A647 binding, 635 nm fluorescence, higher = more signal.
In assay [10] the target is Luciferin 4-monooxygenase (Photinus pyralis) (UniProt P08659). Briefly: inhibition of purified Photinus pyralis luciferase – biochemical, luminescence, purified enzyme, 2006 set, primary screen (AID 1141).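 Further: cell-free assay with purified firefly luciferase at 100 ng per well in PBS; test concentration not given here.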 As to conditions: purified firefly luciferase, SteadyGlo luminescence, 30 min; higher = more signal, called active from +8 up or from −8 down.
In assay [11] the test system is Wnt5a (protein binding on small-molecule microarray). Briefly: small molecules binding Wnt5a protein – biophysical, small-molecule microarray, 635/667 nm fluorescence, primary screen (AID 1142).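 Further: fluorescence read at 667 nm with signal to noise per printed feature.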 The settings on record: 635 nm fluorescence, higher = more signal.
A short description of assay [12]: ATP-based viability of Huh7 replicon cells – cell-based, CellTiter-Glo luminescence, basal, 48 h, cytotoxicity control for HCV replication inhibitor project, primary screen (AID 1143).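 Further: Huh7 hepatoma cells carrying a hepatitis C replication reporter with no stimulus; test concentration not given here.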 The settings on record: higher = more signal, called active from +8 up or from −8 down.
Assay [13] in a line: Pseudomonas biofilm growth suppression – PAO1 strain, BacTiter-Glo luminescence, LB-PBS, primary screen (AID 1144). As to conditions: P. aeruginosa PAO1 biofilm, 12 h, higher = more signal.
Assay [14] can be described thus: basal CRE-LacZ reporter activity in PC12 – cell-based, unstimulated, primary screen (AID 1145). As to conditions: no forskolin, luminescence, 4.5 h, higher = more signal, called active from +8 up or from −8 down.
Assay [15] is described as follows: forskolin-driven CRE-LacZ activity in PC12 – cell-based, CRE-LacZ reporter, forskolin-stimulated, primary screen (AID 1146).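 Further: PC12 cells with 6xCRE LacZ reporter stimulated by forskolin 10 µM; beta-galactosidase reporter signal reflecting CREB driven transcription.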 The settings on record: luminescence, 4.5 h, higher = more signal, called active from +8 up or from −8 down.
Assay [16] has as its target Streptavidin (Streptomyces avidinii) (UniProt P22629). Briefly: compounds binding control protein streptavidin – biophysical, small-molecule microarray, 635/667 nm fluorescence, artefact control for SMM compound annotation, primary screen (AID 1147).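 Further: signal reflects streptavidin binding to arrayed compounds as a control protein.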 As to conditions: higher = more signal.
Assay [17] can be described thus: probe aInhba binding on compound microarray – biochemical, small-molecule microarray, 635/667 nm fluorescence, primary screen (AID 1148).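 Further: score merges 667nm spot fluorescence with signal-to-noise for antibody binding to printed compounds.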 As to conditions: higher = more signal.
For assay [18], the target named is Torsin-1A (Homo sapiens) (UniProt O14656). Briefly: TOR1A wild-type binding on microarray – cell lysate, small-molecule microarray, lysate, 635/667 nm, primary screen (AID 1149). The settings on record: COS7 hTOR1A-WT lysate, 635 nm fluorescence, higher = more signal.
The target is the same in assay [19]. The assay is described as follows: torsin A mutant lysate binding on microarrays – cell lysate, small-molecule microarray, COS7 lysate, 635/667 nm fluorescence, primary screen (AID 1150).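 Further: score pools 667 nm emission and signal to noise measuring lysate protein binding.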 As to conditions: COS7 hTOR1A mutant lysate, 635 nm fluorescence, higher = more signal.
In assay [20] the test system is Sonic hedgehog protein (Shh). The assay is described as follows: Sonic hedgehog microarray binding compounds – biochemical, small-molecule microarray, 635/667 nm fluorescence, primary screen (AID 1151).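 Further: Shh protein binding to compounds spotted on small-molecule microarray slides; score combines spot fluorescence intensity with signal-to-noise across triplicate slides.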 As to conditions: 635 nm fluorescence, higher = more signal.

The source made the active and inactive calls. Unless noted, how the calls were made is not given here.

Streptavidin (Streptomyces avidinii), sequence (P22629 whole entry, looked up): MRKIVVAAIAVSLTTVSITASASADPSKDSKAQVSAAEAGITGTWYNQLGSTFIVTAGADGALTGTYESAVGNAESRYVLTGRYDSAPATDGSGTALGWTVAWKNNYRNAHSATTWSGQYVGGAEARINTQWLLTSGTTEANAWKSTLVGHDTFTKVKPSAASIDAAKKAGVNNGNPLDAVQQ
Follistatin (Homo sapiens), sequence (P19883 whole entry, looked up): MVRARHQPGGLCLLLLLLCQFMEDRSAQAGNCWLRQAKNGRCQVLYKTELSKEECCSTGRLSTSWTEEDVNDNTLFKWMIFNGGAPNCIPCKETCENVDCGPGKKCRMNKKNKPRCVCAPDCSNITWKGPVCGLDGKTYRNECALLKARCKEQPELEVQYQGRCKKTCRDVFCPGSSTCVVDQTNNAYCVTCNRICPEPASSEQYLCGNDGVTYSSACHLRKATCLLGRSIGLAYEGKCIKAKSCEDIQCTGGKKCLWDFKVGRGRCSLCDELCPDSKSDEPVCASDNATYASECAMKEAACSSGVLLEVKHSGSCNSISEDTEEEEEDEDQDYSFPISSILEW
Fibroblast growth factor 2 (Homo sapiens), sequence (P09038 whole entry, looked up): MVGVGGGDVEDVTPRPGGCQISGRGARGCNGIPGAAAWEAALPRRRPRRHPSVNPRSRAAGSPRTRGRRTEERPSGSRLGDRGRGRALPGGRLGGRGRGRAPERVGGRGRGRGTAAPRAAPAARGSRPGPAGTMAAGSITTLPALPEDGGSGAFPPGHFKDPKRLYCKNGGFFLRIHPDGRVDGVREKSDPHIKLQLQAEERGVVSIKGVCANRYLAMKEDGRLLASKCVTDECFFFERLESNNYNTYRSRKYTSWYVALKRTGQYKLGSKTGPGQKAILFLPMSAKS
Focal adhesion kinase 1 (Homo sapiens), sequence (Q05397 whole entry, looked up): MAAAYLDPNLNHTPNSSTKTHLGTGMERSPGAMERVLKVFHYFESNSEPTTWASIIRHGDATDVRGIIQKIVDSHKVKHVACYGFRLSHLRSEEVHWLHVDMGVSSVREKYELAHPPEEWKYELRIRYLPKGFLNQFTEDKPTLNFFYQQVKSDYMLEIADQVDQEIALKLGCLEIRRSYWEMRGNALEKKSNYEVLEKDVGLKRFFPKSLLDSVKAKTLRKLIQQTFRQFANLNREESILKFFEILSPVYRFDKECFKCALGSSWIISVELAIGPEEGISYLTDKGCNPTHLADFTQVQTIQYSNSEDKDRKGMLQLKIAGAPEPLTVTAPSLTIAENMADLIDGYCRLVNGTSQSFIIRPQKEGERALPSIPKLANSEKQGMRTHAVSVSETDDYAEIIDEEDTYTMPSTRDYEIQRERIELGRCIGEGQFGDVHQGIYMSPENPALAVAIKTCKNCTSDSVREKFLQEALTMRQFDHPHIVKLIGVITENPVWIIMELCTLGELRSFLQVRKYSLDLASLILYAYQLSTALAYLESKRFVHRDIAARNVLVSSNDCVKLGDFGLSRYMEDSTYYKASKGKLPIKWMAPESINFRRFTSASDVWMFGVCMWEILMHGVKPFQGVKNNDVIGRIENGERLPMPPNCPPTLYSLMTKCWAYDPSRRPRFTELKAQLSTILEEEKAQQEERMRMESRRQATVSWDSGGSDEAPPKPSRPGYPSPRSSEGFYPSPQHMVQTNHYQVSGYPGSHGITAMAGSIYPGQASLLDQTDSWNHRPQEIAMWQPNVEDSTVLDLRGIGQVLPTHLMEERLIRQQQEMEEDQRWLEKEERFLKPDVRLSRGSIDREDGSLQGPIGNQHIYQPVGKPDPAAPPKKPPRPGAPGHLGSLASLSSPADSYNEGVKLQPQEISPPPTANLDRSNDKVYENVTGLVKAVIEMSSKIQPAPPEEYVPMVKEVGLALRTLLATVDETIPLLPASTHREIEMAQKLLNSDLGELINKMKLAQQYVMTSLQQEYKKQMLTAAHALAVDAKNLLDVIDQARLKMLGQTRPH
Luciferin 4-monooxygenase (Photinus pyralis), sequence (P08659 whole entry, looked up): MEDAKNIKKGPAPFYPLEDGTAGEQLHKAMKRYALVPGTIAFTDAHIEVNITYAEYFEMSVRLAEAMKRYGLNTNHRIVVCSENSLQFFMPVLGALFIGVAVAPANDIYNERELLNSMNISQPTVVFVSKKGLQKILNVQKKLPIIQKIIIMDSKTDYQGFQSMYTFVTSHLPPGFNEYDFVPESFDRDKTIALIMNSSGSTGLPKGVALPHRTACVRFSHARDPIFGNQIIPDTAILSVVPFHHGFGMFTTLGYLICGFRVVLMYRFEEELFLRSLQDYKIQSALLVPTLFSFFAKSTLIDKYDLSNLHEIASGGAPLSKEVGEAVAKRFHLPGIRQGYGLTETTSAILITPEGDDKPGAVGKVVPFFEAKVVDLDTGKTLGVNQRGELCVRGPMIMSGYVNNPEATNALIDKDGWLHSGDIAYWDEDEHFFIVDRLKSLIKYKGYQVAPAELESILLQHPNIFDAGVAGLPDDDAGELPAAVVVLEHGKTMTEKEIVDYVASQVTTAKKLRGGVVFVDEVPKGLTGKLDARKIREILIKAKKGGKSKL
Torsin-1A (Homo sapiens), sequence (O14656 whole entry, looked up): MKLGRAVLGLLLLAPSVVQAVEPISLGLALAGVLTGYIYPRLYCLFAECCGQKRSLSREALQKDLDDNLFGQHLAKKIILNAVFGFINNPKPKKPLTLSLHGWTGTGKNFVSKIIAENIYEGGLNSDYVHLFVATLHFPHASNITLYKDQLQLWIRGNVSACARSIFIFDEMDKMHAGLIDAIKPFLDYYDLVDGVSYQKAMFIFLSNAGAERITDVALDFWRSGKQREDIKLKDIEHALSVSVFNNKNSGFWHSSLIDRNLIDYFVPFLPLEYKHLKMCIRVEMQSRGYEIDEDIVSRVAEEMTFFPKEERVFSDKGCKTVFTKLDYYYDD

Turning to `[N-]=[N+]=NCc1ccccc1C[C@]1(C(=O)N2CCOCC2)COC(c2ccc(OCCCO)cc2)=N1`, the composite z-score was 2.22 in assay [1]; 1.19 in assay [2]; 0.168 in assay [3]; 0.695 in [4]; 0.234 in assay [5]; -0.309 in assay [6]. For the same compound, the composite z-score was -0.346 in assay [8]; 1.01 in [9]; 0.0879 in assay [11]; 1.6 in assay [16]; 0.0888 in [17]; 1.71 in [18]. For the same compound, the values for the composite z-score in assay [19] and in [20] were 1.56 and 0.179, respectively. Also, the z-score is 2.41 in assay [7]; -1.21 (inactive) in [10]; -3.07 (inactive) in [12]; -0.983 (inactive) in assay [13]; 1.69 (inactive) in assay [14]; -0.931 (inactive) in assay [15].
Regarding `C=C(COC)/C(=C/C[C@@H](OC(C)=O)c1ccc(CO)o1)c1cc(C(=O)OC)ccc1OC`, the composite z-score is 0.291 in assay [1]; 0.091 in assay [2]; -0.198 in assay [3]; -0.341 in [4]; 0.758 in assay [5]; -0.314 in assay [6]. The composite z-score was 0.933 in assay [8]; -0.188 in assay [9]; -0.0561 in [11]; -0.367 in assay [16]; -0.0933 in assay [17]; -0.5 in [18]. The figures for the composite z-score in assay [19] and in assay [20] were 0.666 and 1.64, respectively. Besides, the z-score in [7] is 0.173; in assay [10] it was -1.53 (inactive); in [12] it was 0.0759 (inactive); in [13], -0.921 (inactive); in assay [14] it was -0.0602 (inactive); in assay [15], 1.12 (inactive).
In the case of `COC(=O)[C@@]1(Cc2ccc(F)cc2)[C@H]2c3cc(C(=O)N4CCCC4)n(CC4CC4)c3C[C@H]2CN1C(=O)c1ccccc1`, the composite z-score in assay [1] turned out to be 2.46; in [2] it was 1.28; in assay [3], 0.467; in [4], 1.03; in assay [5] it was 1.26; in assay [6], 0.107. Besides, the composite z-score in assay [8] was -0.39; in [9], 0.718; in [11], 0.0479; in assay [16], 1.86; in assay [17], 0.74; in assay [18], 0.111. Moreover, the composite z-score was 1.03 in [19] and 0.377 in assay [20]. Also, the z-score in assay [7] was 0.699; in [10] it was 1.35 (inactive); in assay [12] it was -2.61 (inactive); in assay [13] it was 0.197 (inactive); in [14] it was 0.972 (inactive); in [15], -0.451 (inactive).
For the compound `C=C(CCCC)C(=O)CC[C@H](OC(=O)c1ccccc1-c1ccccc1C(=O)O)c1ccccc1OCCO`, the composite z-score in assay [1] was 1.51; in assay [2], 0.341; in assay [3], -0.218; in assay [4] it was 0.412; in assay [5], 0.419; in assay [6], 0.448. Also, the composite z-score in assay [8] is 0.311; in assay [9] it was -0.107; in [11], -0.131; in assay [16], -0.759; in assay [17], -0.179; in assay [18], 1.03. Besides, the figures for the composite z-score in [19] and in assay [20] were 0.221 and 2.07, respectively. Further, the z-score was 0.58 in [7]; -1.82 (inactive) in assay [10]; -0.397 (inactive) in [12]; -0.447 (inactive) in assay [13]; 5.04 (inactive) in assay [14]; 5.73 (inactive) in [15].
`CC(C)C[C@@H]1NC(=O)[C@H]2C[C@@H](C(=O)NCCCCCN)[C@@H](c3cccc(OCCO)c3)N2C1=O`: the composite z-score in [1] is 1.22; in assay [2] it was 0.334; in assay [3], -0.0639; in assay [4], 0.133; in assay [5], -0.214; in [6], 0.181. The composite z-score was -0.813 in assay [8]; 0.817 in [9]; -0.0295 in [11]; -0.174 in assay [16]; -0.008 in assay [17]; 0.67 in assay [18]. Besides, the composite z-score was 0.207 in [19] and -0.414 in assay [20]. In addition, the z-score in assay [7] was 0.34; in assay [10] it was -1.07 (inactive); in [12] it was -0.707 (inactive); in [13], -0.887 (inactive); in assay [14], 0.273 (inactive); in assay [15], -0.673 (inactive).

(Values after PubChem BioAssay.)
